Compounds without any hit were thinned out: in the full panel of roughly 83,000, 20% have a hit.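 Negative percent growth values reflect cell death: -40 means 40% of the cells present at the start died, and -100 means all died.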 Unmarked numbers belong to inactive results. Calls of active or inactive are those of the source.

The subject of the test is UO-31 renal. The test can be described thus: NCI-60 one-dose screen, 48 h (100 = growth as untreated, 0 = no growth, -100 = all killed). The note with it: 10 µM unless noted. Here is the method:
Growth inhibition of the UO-31 human tumor cell line is measured as a screen for anti-cancer activity. Cells are grown in 96 well plates and exposed to the test compound for 48 hours. Compounds are tested at a single concentration, which is 10^-5 M for most compounds. The reported endpoint is percent growth (GI% or GIPRCNT), where numbers from 0 - 100% represent growth inhibition, and numbers from -100% - 0 represent cell death. For example, a value of 40 represents 60% growth inhibition. A value of 0 means no net growth occurred over the course of the experiment. A value of -40 indicates 40% of cells at the beginning of the experiment died by the end of the experiment. A value of -100 means all cells are dead at the end of the experiment.
NCI-60 Human Tumor Cell Lines Screen was performed using the standard one-dose NCI protocol, which is described in more detail at https://dtp.cancer.gov/discovery_development/nci-60/default.htm.
Compounds with GIPRCNT values below 10 were considered active. Activity score was based on GIPRCNT using the following formula: […]
Score is 0 for GIPRCNT values of 100 or above, 50 for GIPRCNT values of 0, and 100 for GIPRCNT values of -100.
Turning to `COC(=O)c1c2c(c(C)[n+]([O-])c1C)C(=O)C(NCc1ccc(F)c(F)c1)=CC2=O`, the growth is 58.8%.

Consider `COC(=O)/C(=C\c1c(C)[nH]c2ccccc12)S(=O)(=O)c1ccccc1`, for which the growth is 23.8%.

Regarding `COc1cc(/C=C/C(=O)N2c3ccccc3CC2C)c(OC)c2c1OCO2` (stereo not given), the growth is 77.9%.

For `Cc1cc2c(c(C)c1Cl)C(=O)/C(=C/c1ccco1)O2`, the growth was 78.3%.

Consider `COc1ccc(/C=c2\sc3n(c2=O)NC2C(N=3)N(C)C(=O)N2C)cc1` (stereo not given), for which the growth is 77.6%. Turning to `Cc1ccc(Cn2c(N3CCC(C(=O)NCc4cccs4)CC3)nc3ccccc32)cc1`, the growth was 65%.

Take `NCCOc1ccccc1/C=C1\c2ccccc2-c2ccc([N+](=O)[O-])cc21`: the growth is -7% (active). Turning to `COc1ccc(-c2cn[nH]c2-c2ccc(OC)c(O)c2)cc1`, the growth is 85.1%. Turning to `C=C(C)CCC(C)N1CCC(N2CCC(C(=O)NCCc3ccccc3)CC2)CC1` (stereo not given), the growth is 78.2%. Regarding `O=C(CSc1nc2ccccc2c(=O)n1-c1ccccc1)Nc1ccc(C(=O)/C=C/c2ccc(Cl)cc2)cc1`, the growth is 82.5%. `Nc1ccc(-n2c(=O)oc3ccc(Cl)cc3c2=O)c(Cl)c1`: the growth was 0.242% (active). Under `CN(C)c1ccc(/C=C/c2ccnc3c(O)cccc23)cc1` stands -2.54% (active).

For `COC(=O)/C(CCC=C(C)C)=C1\[C@@H](OC(C)=O)C[C@@]2(C)[C@H]1C[C@@H](O)[C@H]1[C@@]3(C)CC[C@H](NCCCNCCCCNCCCN)[C@@H](C)[C@@H]3CC[C@@]12C`, the growth was 51.7%.

Turning to `CC(C)Cn1c2c(c(=S)[nH]c1=O)CCC2`, the growth was 86%. Take `CC1=NCC2NC(=O)NC(C)=C12` (stereo not given): the growth was 83.6%. In the case of `O=C1NC(=S)NC(=O)C1=Cc1cn(Cc2cn(Cc3cccc4ccccc34)nn2)c2ccccc12`, the growth was 67.7%. On to `COc1cc(/C=C2\CN(C)C/C(=C\c3cc(CN4CCCC4)c(O)c(OC)c3)C2=O)cc(CN2CCCC2)c1O`, for which the growth is 80.7%.

Turning to `CC[C@]1(O)C[C@@H]2CN(CCc3c([nH]c4ccccc34)[C@@](C(=O)OC)(c3cc4c(cc3OC)N(C)[C@H]3[C@@](O)(C(=O)OC)[C@H](OC(C)=O)[C@]5(CC)C=CCN6CC[C@]43[C@@H]65)C2)C1`, the growth is 41.6%. Consider `O=C1c2cc(I)ccc2Oc2cc([N+](=O)[O-])ccc2N1c1ccc(Cl)cc1F`, for which the growth is 63.6%.

On to `CCN(CCO)CCNc1ccc(C)c2sc3cc(Cl)ccc3c(=O)c12`, for which the growth was 37.5%. With `CCC(C)(C)C(=O)O[C@H]1C[C@@H](C)C=C2C=C[C@H](C)[C@H](CC[C@@H]3CC=CC(=O)O3)[C@H]21` the figure was 76%; with `Cc1ccc(C2CC(c3ccc(Nc4nc(NCCO)nc(Nc5ccc(Cl)cc5)n4)cc3)=NN2c2cc(Cl)cc(Cl)c2)cc1` (stereo not given), 70.4%. For the compound `O=C(Nc1ccccc1O)c1ccc(Oc2cccc(C(=O)Nc3ccccc3O)c2)cc1`, the growth is 5.32% (active).

As to `NCCOc1ncccc1/C=C1\c2ccccc2-c2ccc(F)cc21`, the growth was -17.5% (active). With `COc1ccc(S(=O)(=O)N(Cc2ccc3c(n2)C=CC(C)(C)O3)C2CCC2)cc1OC` the figure was -10.2% (active); with `O=c1c(-c2nc3ccccc3[nH]2)cc2ccccc2n1Cc1cn(Cc2ccccc2Cl)nn1`, -65.7% (active). For the compound `CCN(CC)c1cc(C)c2cc(NC(=O)c3cccc(OC)c3)ccc2n1`, the growth was 81.6%. As for `CN1CCN(Cc2ccc(C(=O)Nc3cncc(C#Cc4cnc(N)c5ccccc45)c3)cc2C(F)(F)F)CC1`, the growth is -90.7% (active). With `NNC(=O)CNC(=O)Nc1n[nH]c(=S)s1`, the growth was 73.6%. Under `CC1=C(C(=O)OCC2CCN(C(=O)OC(C)(C)C)CC2)[C@H](c2cccc(Br)c2)C2=C(CC(C)(C)CC2=O)N1` stands 31.2%; under `O=c1cc(NC2CCN(CCCc3ccccc3)CC2)c2cc(Cl)ccc2o1`, -10.4% (active).

In the case of `NC(CCc1nc2ccccc2c(=O)[nH]1)C(=O)O` (stereo not given), the growth is 86.7%. Turning to `Clc1ccc(Oc2ccc(Nc3ncnc4onc(-c5ccccc5)c34)cc2)c(Cl)c1`, the growth is 67%. Regarding `COc1cc(C(=O)O/N=C(\N)Cc2cccc3ccccc23)cc(OC)c1OC`, the growth was -44.3% (active).

Regarding `O=C1C(Cl)=C(NCc2ccco2)C(=O)c2ccccc21`, the growth was 97.3%. As to `O=S1(=O)N(Cc2ccccc2)[C@@H](Cc2ccccc2)[C@H](O)[C@H](O)[C@H](Cc2ccccc2)N1Cc1ccccc1`, the growth is 0% (active). In the case of `c1ccc2c(c1)oc1cc3sccc3nc12`, the growth is 66.6%. Turning to `COC(=O)[C@H]1CCCN1C(=O)[C@H]1CCCN1C(=O)[C@H](Cc1c[nH]c2ccccc12)NC(=S)Nc1cc(C(F)(F)F)cc(C(F)(F)F)c1`, the growth was 45.5%. `CCCCOCc1cc(CN2CCN(C)CC2)c(O)c2ncccc12`: the growth was 21.3%. Take `CCN1C(=O)N(c2ccccc2)C2NN=c3s/c(=C4\C(=O)N(C(C)C)c5ccccc54)c(=O)n3C21` (stereo not given): the growth is 55.6%.

The values are drawn from PubChem BioAssay (NCI).
